Assay results from PubChem BioAssay (NCATS).
Where “and” joins values, the source holds several entries; their conditions need not be identical. Identical values can stand only once. Records with an inconclusive call do not appear. Calls of active or inactive are those of the source. Unless noted, calls come from the whole dose curve; as a rule, active = well fitted curve in the direction sought with a large enough effect; inconclusive = small, poorly fitted or top-dose-only effect, or another doubt; inactive = no such curve, though single readings can be large; an effect the other way counts as inactive or inconclusive.

Columns and labels:
[1] = Cell Viability - HepG2 (AID 433; calls by dose curve;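 note: potency is the fitted concentration of half-maximal effect; potency for ATP loss meaning cytotoxicity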); conditions: qHTS
Outline: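 Read-out is luciferase-based quantitation of cellular ATP as a measure of viable HepG2 cells after 40 h treatment at 37 °C. Signal decrease is scaled between DMSO-only and 100 uM tamoxifen controls, with AC50 fitted by the Hill equation.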

[2] = Cell Viability - MRC5 (AID 434; calls by dose curve;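 note: potency is the fitted concentration of half-maximal effect; potency reflects cytotoxicity seen as loss of intracellular ATP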); conditions: MRC5 lung fibroblast viability, qHTS
Outline: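 qHTS cytotoxicity in human lung fibroblast MRC5 cells; 40 hr treatment, 37 °C; cellular ATP by luciferase luminescence; DMSO = 0%, 100 uM tamoxifen = 100% inhibition; Hill-fit AC50.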

[3] = Cell Viability - NIH 3T3 (AID 541); conditions: NIH 3T3 cell viability, qHTS; activity change, negative = cytotoxicity: at 92.2 µM (top of the series);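 note: plate controls were DMSO alone for no effect and tamoxifen positive control for full effect; nearly all actives have a fitted effect of over 25% in size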
Outline: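 Luminescent ATP signal (CellTiter-Glo) served as the viability read-out after NIH 3T3 cells were exposed to compounds over a concentration range for 40 hr at 37 °C. Hill-equation modelling of concentration-response data gave AC50.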

[4] = Cell Viability - HUV-EC-C (AID 542); conditions: HUV-EC-C endothelial cell viability, qHTS; series mostly up to 92.2 µM; note: % is set by controls: 0 for no effect and ±100 for the full control effect; nearly all actives have a fitted effect of over 35% in size
Outline: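 qHTS cytotoxicity: HUV-EC-C, 1000 cells/well, 5 hr settle, compound 40 hr 37 °C, CellTiter-Glo, luminescence. AC50 via Hill equation.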

[5] = Cell Viability - SH-SY5Y (AID 544); conditions: SH-SY5Y neuroblastoma cell viability; viability change, negative = cytotoxic: at 92.2 µM (top of the series); note: nearly all actives have a fitted effect of over 55% in size
Outline: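 Luminescent ATP read-out (CellTiter-Glo) measures loss of viable SH-SY5Y neuroblastoma cells after 40 hr compound exposure at 37 °C. AC50 values derive from standard Hill modelling of qHTS concentration-response data.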

[6] = Cell Viability - Renal Proximal Tubule (AID 545); conditions: renal proximal tubule cells viability; at 91.7 µM (top of the series), primary cells of rat origin unless noted; note: nearly all actives have a fitted effect of over 40% in size
Outline: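 Luminescent ATP signal (CellTiter-Glo) served as the viability read-out after 40 hr compound exposure of freshly isolated rat proximal tubule cells at 37 °C. Concentration-dependent ATP loss was fitted with the Hill equation to give AC50.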

[7] = Cell Viability - Mesenchymal (AID 546); conditions: mesenchymal cells viability, qHTS; series mostly up to 91.7 µM;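 note: cells exposed to compound for 40 hours before reading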
Outline: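 AC50 values reflect the drop in intracellular ATP in a human kidney mesenchymal line derived from normal glomeruli. Treatment lasts 40 hr at 37 °C in complete medium, and the signal comes from CellTiter-Glo luminescence.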

[8] = Cellular Toxicity (caspase-3) Jurkat (AID 655); conditions: Jurkat caspase-3 activation, luminescence, DMSO = 0%, tamoxifen = 100%; at 92.2 µM (top of the series);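 note: cells exposed to compound for 16 h at 37 °C before reading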
Outline: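 5000 Jurkat cells/well; compound 16 hr, 37 °C; Caspase-Glo 3/7 added, 20 min RT; luminescence read. Norm: DMSO = 0%, tamoxifen 100 uM = 100%. AC50, Hill model.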

[9] = Cellular Toxicity (caspase-3) HUV-EC-C (AID 656); conditions: HUV-EC-C cells, caspase-3 activation (apoptosis), vehicle = 0, 100 µM tamoxifen = 100%; series mostly up to 92.2 µM
Outline: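 qHTS; HUV-EC-C, 1000 cells/well; 5 hr settle, 16 hr cmpd, 37°C; Caspase-Glo 3/7, 20 min RT; luminescence. Norm: DMSO = 0%, tamoxifen 100 uM = 100%. Hill-fit AC50.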

[10] = Cellular Toxicity (caspase-3) SHSY5Y (AID 657); conditions: SH-SY5Y caspase-3 activation, DMSO zero, 10 µM staurosporine = 100%; series mostly up to 91.7 µM;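 note: cells exposed to compound for 16 hours at 37 °C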
Outline: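 qHTS, SH-SY5Y, 1500 cells/well, 5 h pre-incubation 37 °C; compound 16 h 37 °C; Caspase-Glo 3/7 1 h RT; luminescence. Norm.: DMSO = 0, 10 uM staurosporine = 100%. Hill fit → AC50.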

[11] = Cellular Toxicity (caspase-3) BJ (AID 658); conditions: BJ fibroblasts, luminescence, normalized: DMSO 0%, staurosporine 100%; series mostly up to 91.7 µM
Outline: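 Readout: Caspase-Glo 3/7 luminescence increase in BJ cells after 16 hr treatment at 37 °C. Staurosporine and tamoxifen served as positive controls; AC50 values came from Hill modelling of data normalized to DMSO and 10 uM staurosporine.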

[12] = Cellular Toxicity (caspase-3) MRC-5 (AID 659); conditions: MRC-5 cells, luminescence, normalized: DMSO 0%, 10 µM staurosporine 100%; series mostly up to 91.7 µM
Outline: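 Concentration-dependent caspase 3/7 activation is measured in human normal lung fibroblasts (MRC-5) following 16-hour treatment. AC50 values come from standard Hill-equation modeling of luminescence normalized to DMSO and 10 uM staurosporine.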

[13] = Cellular Toxicity (caspase-3) SK-N-SH (AID 661); conditions: SK-N-SH caspase-3 activation, qHTS, DMSO as zero, staurosporine as full; series mostly up to 91.7 µM
Outline: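 Human neuroblastoma SK-N-SH, 1500 cells/well, 5 hr pre-incubation, then compound 16 hr, 37 °C. Caspase-Glo 3/7 reagent, 1 hr RT, luminescence. Norm. to DMSO/10 uM staurosporine; Hill-fit AC50.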

[14] = Cellular Toxicity (caspase-3) H-4-II-E (AID 663); conditions: H-4-II-E rat hepatoma, scaled: DMSO 0%, 100 µM tamoxifen 100%; series mostly up to 92.2 µM;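 note: cells exposed to compound for 16 hr before readout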
Outline: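 Apoptosis induction is scored as increased luminescence from caspase 3/7 substrate cleavage in rat hepatoma H-4-II-E cells exposed to compound for 16 hr. Activity is scaled between DMSO and 100 uM tamoxifen.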

[15] = Cellular Toxicity (caspase-3) N2a (AID 665); conditions: N2a cells, luminescence, normalized: DMSO 0%, 10 µM staurosporine 100%; at 92.2 µM (top of the series);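 note: compound exposure lasted 16 h at 37 °C before readout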
Outline: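 N2a cells, 1500/well, 5 h settle at 37 °C; cpd 16 h, 37 °C; Caspase-Glo 3/7, 1 h RT; luminescence. Norm: DMSO = 0, 10 uM staurosporine = 100%. AC50, Hill fit.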

[16] = molecular target: Cytochrome P450 3A4 (Homo sapiens) (UniProt P08684); experiment: qHTS Assay for Inhibitors and Substrates of Cytochrome P450 3A4 (AID 884); conditions: recombinant CYP3A4, Luciferin-PPXE luminescence; series mostly up to 57.1 µM; note: % is set by controls: 0 for no effect and ±100 for the full control effect; nearly all actives have a fitted effect of over 50% in size
Sequence of Cytochrome P450 3A4 (Homo sapiens) (P08684 whole entry, looked up): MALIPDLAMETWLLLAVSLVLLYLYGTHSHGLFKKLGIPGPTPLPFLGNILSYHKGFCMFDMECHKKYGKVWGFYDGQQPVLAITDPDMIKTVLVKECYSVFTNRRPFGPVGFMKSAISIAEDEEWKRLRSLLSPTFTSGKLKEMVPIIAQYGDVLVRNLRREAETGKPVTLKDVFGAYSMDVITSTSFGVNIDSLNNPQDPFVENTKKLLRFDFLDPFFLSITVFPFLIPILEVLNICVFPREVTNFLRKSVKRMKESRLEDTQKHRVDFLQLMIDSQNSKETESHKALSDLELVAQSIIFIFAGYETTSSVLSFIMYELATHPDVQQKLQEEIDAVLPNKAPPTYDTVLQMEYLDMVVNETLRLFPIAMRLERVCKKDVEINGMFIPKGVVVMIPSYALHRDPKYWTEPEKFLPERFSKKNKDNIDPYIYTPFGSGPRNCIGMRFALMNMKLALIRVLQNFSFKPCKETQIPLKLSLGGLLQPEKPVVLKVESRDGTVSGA
Outline: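 20 nM human CYP3A4 with 25 uM Luciferin-PPXE (at KM) in 200 mM KPO4, preincubated 10 min with compound; NADPH regeneration started a 60 min RT reaction. Luciferin detected by luminescence, normalized to 57 uM ketoconazole as full inhibition.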

[17] = qHTS Assay for Identification of Small Molecule Inducers of Hypoxia Response (AID 2120; active = well fitted curve in the direction sought with a large enough effect in the signal ratio, with a control signal flat, not every such curve was filed as active; the % refers to the signal ratio; note: 0% is about no effect); conditions: hypoxia response reporter cells, beta-lactamase ratio readout; series mostly up to 104 µM
Outline: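 ME-180 HRE-bla cells plated in Opti-MEM/0.5% dialyzed FBS, rested 4-5 h, then dosed with compound titrations by pin tool. After 17 h at 37 degrees C, CCF4 dye loaded 2.5 h at RT; 460/530 nm ratio gave %Activity and AC50.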

[18] = qHTS assay for small molecule agonists of the antioxidant response element (ARE) signaling pathway measured by Nrf2-dependant transcriptional activity - cell viability counter screen (AID 720653; active = well fitted curve in the direction sought with a large enough effect in the repeat runs; an effect the other way counts as inactive or inconclusive; note: % is set by controls: 0 for no effect and ±100 for the full control effect); conditions: ARE-bla HepG2 viability, CellTiter-Glo ATP luminescence, 16 h; hits give low values
Outline: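 Cytotoxicity counter screen: intracellular ATP quantified by CellTiter-Glo luminescence in the same ARE-bla HepG2 plates, after 16 h compound exposure and a 2 h beta-lactamase substrate step.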

[19] = qHTS assay for cell viability of HEK293 cells (AID 743288); conditions: ATP luminescence (CellTiter-Glo), 18 h; max response: hits give low values; note: % is set by controls: 0 for no effect and ±100 for the full control effect; nearly all actives have a fitted effect of over 50% in size
Outline: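 HEK293 parental, 2,000 cells/well; ≥5 h pre-incubation 37 C; pintool compound addition; 18 h, 37 C; CellTiter-Glo 30 min RT; luminescence read.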

[20] = molecular target: Mitogen-activated protein kinase 10 (Mus musculus) (UniProt Q61831); experiment: JNK3 AlphaScreen Assay (AID 530; active = well fitted curve in either direction with a large enough effect, not every such curve was filed as active;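 note: kinase came from lysate of stimulated human HepG2 cells; signal reports phosphorylation of biotinylated GST-cJun 1-79 at Ser73 with 10 µM ATP; % is set by controls: 0 for no effect and ±100 for the full control effect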); conditions: JNK3 lysate, c-Jun phosphorylation; series mostly up to 57.1 µM
Outline: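 Compound titrations were preincubated 15 minutes at room temperature with substrate, antibody and pre-activated JNK3-containing HepG2 lysate. Reactions were started with 10 uM ATP and stopped with EDTA-containing bead buffer for AlphaScreen detection.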

ClC(Cl)=C(Cl)Cl
inactive: Potency [1] > 92 µM | Potency [2] > 92 µM | activity change, negative = cytotoxicity [3] -22.9% and 3.64% | Potency [4] | Potency [5] | activity change, negative = cytotoxicity [6] -15.6% and -5.24% | outcome [7] | caspase-3 activation [8] -0.349% and -0.592% | outcome [9] | outcome [10] | outcome [11] | outcome [12] | outcome [13] | outcome [14] | caspase-3 activation [15] 0.443% and 1.4% | Potency [16] | outcome [17] | max response [18] 5.48% and 2.15% | max response [19] 2.96% and -9.63%

COc1ccc(N)cc1
inactive: Potency [1] > 92 µM | Potency [2] > 92 µM | outcome [20] | activity change, negative = cytotoxicity [3] -5.61% | Potency [4] | Potency [5] | activity change, negative = cytotoxicity [6] 0.402% and -5.11% | outcome [7] | caspase-3 activation [8] 2.07% and 0.631% | outcome [9] | outcome [10] | outcome [11] | outcome [12] | outcome [13] | outcome [14] | caspase-3 activation [15] 1.03% and -0.467% | Potency [16] | outcome [17] | max response [18] 6.52% and -14.8% | max response [19] 2.27% and -1.78%

[O-][Br+2]([O-])O
inactive: Potency [1] > 92 µM | Potency [2] > 92 µM | outcome [20] | activity change, negative = cytotoxicity [3] 0.18% and -3.06% | Potency [4] | Potency [5] | activity change, negative = cytotoxicity [6] -9.6% and -6.64% | outcome [7] | caspase-3 activation [8] -7.93% and -8.01% | outcome [9] | outcome [10] | outcome [11] | outcome [12] | outcome [13] | outcome [14] | caspase-3 activation [15] -9.36% and -10.4% | Potency [16] | outcome [17] | max response [18] 3.23% and -1.6% | max response [19] -15.7% and 1.39%

Clc1ccc2ccccc2c1
inactive: Potency [1] > 92 µM | Potency [2] > 92 µM | activity change, negative = cytotoxicity [3] 7.96% | Potency [4] | Potency [5] | activity change, negative = cytotoxicity [6] -5.07% | outcome [7] | caspase-3 activation [8] 0.888% | outcome [9] | outcome [10] | outcome [11] | outcome [12] | outcome [13] | outcome [14] | caspase-3 activation [15] 4.04% | Potency [16] | outcome [17] | max response [18] 4.36% | max response [19] 3.91%

C[N+](C)(C)Cc1ccccc1
inactive: Potency [1] > 92 µM | Potency [2] > 92 µM | outcome [20] | activity change, negative = cytotoxicity [3] -12.6% | Potency [4] | Potency [5] | activity change, negative = cytotoxicity [6] 0.397% [at 91.7 µM] | outcome [7] | caspase-3 activation [8] 0.448% | outcome [9] | outcome [10] | outcome [11] | outcome [12] | outcome [13] | outcome [14] | caspase-3 activation [15] -0.692% | Potency [16] | outcome [17] | max response [18] -0.49% and -11.3% | max response [19] 3.84% and -11.6%
